Results from paper PMC7862700, “An all-to-all approach to the identification of sequence-specific readers for epigenetic DNA modifications on cytosine”.

Experiments:
Experiment in all cases: DAPPL (digital affinity profiling via proximity ligation, sequencing); 10 mM Tris-HCl pH 7.5, 50 mM NaCl, 1 mM DTT, 4% glycerol, room temperature, 30 min; GST-TFs on glutathione beads, 16-mer random dsDNA library, 0.1% formaldehyde crosslink after washing; high values mean tight binding
Details in all cases: protein: recombinant; tags: N-terminal GST; dsDNA, one strand shown
FLI1 = target: T1, FLI1 (Homo sapiens, UniProt Q01543 1-452)
T1 sequence: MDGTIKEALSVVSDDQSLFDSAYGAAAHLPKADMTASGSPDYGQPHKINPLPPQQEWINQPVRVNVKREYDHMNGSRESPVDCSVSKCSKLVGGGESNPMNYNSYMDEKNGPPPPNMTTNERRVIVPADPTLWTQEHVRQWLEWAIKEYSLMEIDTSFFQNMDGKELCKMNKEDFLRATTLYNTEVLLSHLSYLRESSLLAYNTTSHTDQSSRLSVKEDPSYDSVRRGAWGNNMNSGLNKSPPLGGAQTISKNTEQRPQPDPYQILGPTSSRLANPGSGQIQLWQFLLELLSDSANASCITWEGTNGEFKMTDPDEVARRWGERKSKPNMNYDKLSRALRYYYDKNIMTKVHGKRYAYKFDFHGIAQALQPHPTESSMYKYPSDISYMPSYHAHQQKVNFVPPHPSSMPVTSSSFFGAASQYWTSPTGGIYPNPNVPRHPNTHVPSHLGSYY
Method in brief: (§1)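 Human transcription factors carrying a GST fusion were produced in yeast, bound to glutathione beads, tagged with DNA barcodes and pooled together with a tag-only sample. Each pool was held with 200 nmole of a random double-stranded 16-mer DNA library in Tris/NaCl/DTT/glycerol buffer for 30 min at room temperature, then washed, crosslinked in 0.1% formaldehyde, proximity-ligated with BsaI/T4 ligase (1 h, 37 °C), PCR-amplified and sequenced on an Illumina NextSeq500. Binding signal is the read frequency of each hexamer for a given factor divided by its frequency in the tag-only sample.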

GABPA = target: T2, GABPA (Homo sapiens, UniProt Q06546 1-454)
T2 sequence: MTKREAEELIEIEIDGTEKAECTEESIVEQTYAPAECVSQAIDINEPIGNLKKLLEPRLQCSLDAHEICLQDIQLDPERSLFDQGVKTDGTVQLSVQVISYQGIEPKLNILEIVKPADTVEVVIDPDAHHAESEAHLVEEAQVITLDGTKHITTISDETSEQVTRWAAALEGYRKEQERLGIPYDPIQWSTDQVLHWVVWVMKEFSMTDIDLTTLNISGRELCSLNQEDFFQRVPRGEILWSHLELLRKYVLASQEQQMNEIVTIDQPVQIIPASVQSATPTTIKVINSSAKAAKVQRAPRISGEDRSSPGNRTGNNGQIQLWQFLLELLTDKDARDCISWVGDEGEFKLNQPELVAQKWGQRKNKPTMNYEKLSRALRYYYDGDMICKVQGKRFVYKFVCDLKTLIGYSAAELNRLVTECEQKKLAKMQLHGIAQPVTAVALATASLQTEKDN
Method in brief: as §1

ERG = target: T3, ERG (Homo sapiens, UniProt P11308 1-479)
T3 sequence: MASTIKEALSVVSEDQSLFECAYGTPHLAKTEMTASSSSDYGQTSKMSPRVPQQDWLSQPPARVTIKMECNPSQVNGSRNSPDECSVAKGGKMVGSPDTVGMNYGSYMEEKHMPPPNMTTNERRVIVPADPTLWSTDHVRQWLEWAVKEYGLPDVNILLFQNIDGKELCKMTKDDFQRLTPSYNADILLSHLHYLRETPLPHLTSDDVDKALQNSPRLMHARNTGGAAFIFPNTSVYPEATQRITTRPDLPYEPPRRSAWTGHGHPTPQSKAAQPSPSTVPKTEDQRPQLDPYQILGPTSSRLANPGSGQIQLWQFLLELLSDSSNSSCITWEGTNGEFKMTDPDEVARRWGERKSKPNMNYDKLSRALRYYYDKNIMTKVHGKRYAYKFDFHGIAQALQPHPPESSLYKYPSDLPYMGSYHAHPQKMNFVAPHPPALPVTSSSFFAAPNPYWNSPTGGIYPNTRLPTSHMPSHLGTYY
Method in brief: as §1

ELF1 = ELF1 (Homo sapiens, UniProt P32519 1-619)
Sequence of ELF1 (P32519 whole entry): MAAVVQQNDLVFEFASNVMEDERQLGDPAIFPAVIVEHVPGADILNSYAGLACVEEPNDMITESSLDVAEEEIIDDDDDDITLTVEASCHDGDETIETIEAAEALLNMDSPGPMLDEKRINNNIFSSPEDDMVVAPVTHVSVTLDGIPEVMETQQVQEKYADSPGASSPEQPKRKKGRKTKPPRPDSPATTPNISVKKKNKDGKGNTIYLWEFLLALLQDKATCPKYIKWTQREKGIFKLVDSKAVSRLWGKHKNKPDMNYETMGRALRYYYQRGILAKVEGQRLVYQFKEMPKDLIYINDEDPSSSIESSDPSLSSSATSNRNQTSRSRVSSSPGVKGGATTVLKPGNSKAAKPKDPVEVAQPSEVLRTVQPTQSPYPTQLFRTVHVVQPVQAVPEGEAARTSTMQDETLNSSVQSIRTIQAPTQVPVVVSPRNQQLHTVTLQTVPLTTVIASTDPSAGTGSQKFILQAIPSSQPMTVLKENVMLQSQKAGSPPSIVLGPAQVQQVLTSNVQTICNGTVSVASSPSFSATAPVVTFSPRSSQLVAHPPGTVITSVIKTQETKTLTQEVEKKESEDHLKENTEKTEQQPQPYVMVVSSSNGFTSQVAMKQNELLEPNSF
Method in brief: as §1

SPIB = SPIB (Homo sapiens, UniProt Q01892 1-262)
Sequence of SPIB (Q01892 whole entry): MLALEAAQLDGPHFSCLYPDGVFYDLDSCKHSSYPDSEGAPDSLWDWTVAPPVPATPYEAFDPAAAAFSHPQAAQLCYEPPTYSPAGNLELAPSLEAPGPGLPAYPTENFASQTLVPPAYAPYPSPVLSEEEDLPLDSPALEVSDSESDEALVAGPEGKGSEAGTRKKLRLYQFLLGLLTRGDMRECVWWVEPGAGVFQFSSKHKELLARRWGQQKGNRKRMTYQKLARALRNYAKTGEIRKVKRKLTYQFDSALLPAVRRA
Method in brief: as §1

ELK3 = target: T4, ELK3 (Homo sapiens, UniProt P41970 1-407)
T4 sequence: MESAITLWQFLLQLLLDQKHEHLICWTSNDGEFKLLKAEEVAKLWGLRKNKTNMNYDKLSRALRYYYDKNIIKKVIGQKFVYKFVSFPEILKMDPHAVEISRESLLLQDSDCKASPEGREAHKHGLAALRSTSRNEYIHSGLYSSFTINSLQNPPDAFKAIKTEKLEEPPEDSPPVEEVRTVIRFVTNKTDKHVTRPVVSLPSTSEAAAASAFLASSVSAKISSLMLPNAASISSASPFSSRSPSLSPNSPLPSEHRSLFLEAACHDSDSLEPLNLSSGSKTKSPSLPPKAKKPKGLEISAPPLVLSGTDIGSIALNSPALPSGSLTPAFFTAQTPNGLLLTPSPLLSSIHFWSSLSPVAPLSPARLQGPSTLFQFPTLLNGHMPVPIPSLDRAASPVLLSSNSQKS
Method in brief: as §1

ETV5 = ETV5 (Homo sapiens, UniProt P41161 1-510)
Sequence of ETV5 (P41161 whole entry): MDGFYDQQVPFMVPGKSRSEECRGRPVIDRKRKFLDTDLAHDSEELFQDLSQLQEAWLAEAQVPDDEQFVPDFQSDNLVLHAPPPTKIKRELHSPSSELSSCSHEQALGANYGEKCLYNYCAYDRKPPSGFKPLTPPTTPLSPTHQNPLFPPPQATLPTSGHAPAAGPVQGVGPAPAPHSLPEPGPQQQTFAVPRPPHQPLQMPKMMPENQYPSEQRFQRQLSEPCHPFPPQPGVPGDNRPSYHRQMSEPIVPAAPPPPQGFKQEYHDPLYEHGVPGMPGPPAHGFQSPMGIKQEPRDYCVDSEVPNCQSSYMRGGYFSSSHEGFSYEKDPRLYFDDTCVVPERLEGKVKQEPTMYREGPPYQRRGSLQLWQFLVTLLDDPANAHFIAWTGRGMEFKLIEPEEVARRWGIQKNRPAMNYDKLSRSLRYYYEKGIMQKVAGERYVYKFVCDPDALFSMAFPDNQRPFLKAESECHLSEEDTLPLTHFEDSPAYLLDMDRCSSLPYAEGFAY
Method in brief: as §1

SPIC = target: T5, SPIC (Homo sapiens, UniProt Q8N5J4 1-248)
T5 sequence: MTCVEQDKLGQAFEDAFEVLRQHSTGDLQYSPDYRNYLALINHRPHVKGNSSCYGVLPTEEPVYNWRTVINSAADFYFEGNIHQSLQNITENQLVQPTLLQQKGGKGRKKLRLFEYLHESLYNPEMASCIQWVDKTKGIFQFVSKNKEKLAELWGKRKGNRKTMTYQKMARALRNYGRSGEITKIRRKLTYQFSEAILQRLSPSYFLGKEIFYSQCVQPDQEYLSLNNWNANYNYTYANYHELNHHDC
Method in brief: as §1

ELF4 = ELF4 (Homo sapiens, UniProt Q99607 1-663)
Sequence of ELF4 (Q99607 whole entry): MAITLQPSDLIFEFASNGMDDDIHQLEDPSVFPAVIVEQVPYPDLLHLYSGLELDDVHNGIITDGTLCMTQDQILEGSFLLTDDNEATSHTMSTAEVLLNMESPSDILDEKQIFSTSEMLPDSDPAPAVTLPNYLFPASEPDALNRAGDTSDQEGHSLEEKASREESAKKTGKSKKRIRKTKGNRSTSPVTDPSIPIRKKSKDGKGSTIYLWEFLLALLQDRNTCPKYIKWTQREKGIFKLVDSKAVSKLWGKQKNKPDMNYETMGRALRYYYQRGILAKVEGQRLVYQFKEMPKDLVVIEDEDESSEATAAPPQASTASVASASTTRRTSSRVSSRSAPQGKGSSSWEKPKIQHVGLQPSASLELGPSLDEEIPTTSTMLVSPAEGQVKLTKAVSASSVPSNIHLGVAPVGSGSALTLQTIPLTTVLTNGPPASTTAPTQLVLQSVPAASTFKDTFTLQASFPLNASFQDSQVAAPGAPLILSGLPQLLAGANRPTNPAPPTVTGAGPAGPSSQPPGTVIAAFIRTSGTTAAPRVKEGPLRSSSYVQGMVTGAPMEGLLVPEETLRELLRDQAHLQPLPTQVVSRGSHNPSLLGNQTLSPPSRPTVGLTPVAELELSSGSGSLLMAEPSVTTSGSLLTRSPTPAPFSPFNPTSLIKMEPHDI
Method in brief: as §1

ETV1 = ETV1 (Homo sapiens, UniProt P50549 1-477)
Sequence of ETV1 (P50549 whole entry): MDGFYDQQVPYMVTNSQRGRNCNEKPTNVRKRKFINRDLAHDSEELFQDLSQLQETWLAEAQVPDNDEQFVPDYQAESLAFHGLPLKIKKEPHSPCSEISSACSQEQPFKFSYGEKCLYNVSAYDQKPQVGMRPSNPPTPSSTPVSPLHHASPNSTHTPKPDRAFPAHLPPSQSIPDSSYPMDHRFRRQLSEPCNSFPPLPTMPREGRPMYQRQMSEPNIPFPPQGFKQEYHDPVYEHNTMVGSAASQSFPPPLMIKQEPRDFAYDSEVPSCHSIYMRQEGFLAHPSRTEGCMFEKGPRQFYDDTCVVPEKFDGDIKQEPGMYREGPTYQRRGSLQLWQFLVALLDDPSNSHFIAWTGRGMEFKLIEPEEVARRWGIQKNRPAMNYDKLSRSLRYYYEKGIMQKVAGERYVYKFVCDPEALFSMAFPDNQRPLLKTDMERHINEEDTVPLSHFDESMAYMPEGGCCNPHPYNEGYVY
Method in brief: as §1

SPDEF = target: T6, SPDEF (Homo sapiens, UniProt O95238 1-335)
T6 sequence: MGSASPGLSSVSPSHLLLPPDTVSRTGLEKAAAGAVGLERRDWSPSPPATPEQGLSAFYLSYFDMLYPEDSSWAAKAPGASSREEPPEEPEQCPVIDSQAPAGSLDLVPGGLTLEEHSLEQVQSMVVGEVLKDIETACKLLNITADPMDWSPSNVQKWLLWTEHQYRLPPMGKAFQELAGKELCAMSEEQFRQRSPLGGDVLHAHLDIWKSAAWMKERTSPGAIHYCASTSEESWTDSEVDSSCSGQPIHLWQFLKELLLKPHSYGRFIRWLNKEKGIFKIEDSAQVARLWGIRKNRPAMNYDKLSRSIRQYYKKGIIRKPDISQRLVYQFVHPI
Method in brief: as §1

With TACGGT the binding signal (FLI1) was 1.01 fold enrichment (6-mer frequency, TF over GST control), the binding signal (GABPA) was 1.02 fold enrichment (6-mer frequency, TF over GST control) and the binding signal (ERG) was 1.02 fold enrichment (6-mer frequency, TF over GST control). For the same sequence, the binding signal (ELF1) was 1.01 fold enrichment (6-mer frequency, TF over GST control), the binding signal (SPIB) was 1.02 fold enrichment (6-mer frequency, TF over GST control) and the binding signal (ELK3) was 1.11 fold enrichment (6-mer frequency, TF over GST control). The binding signal (ETV5) was 1.04 fold enrichment (6-mer frequency, TF over GST control), the binding signal (SPIC) was 1.02 fold enrichment (6-mer frequency, TF over GST control) and the binding signal (ELF4) was 1.05 fold enrichment (6-mer frequency, TF over GST control). For the same sequence, the binding signal (ETV1) was 1.01 fold enrichment (6-mer frequency, TF over GST control) and the binding signal (SPDEF) was 1.1 fold enrichment (6-mer frequency, TF over GST control).
